# IL1B secr inh – blocks inflammasome-driven IL-1 beta release; THP-1 LPS/ATP IL-1B secretion, AlphaLISA, 16 h; stronger effect = lower value; AID 743279; actives 4.7% (n = 360,000); activity change, % at 57.5 µM; in the data active = activity change below about -50%; inconclusive = mostly about -30% to -49%; note: % is set by controls: 0 for no effect and ±100 for the full control effect
#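 Secreted IL-1B measured by AlphaLISA bead assay after 16 h compound exposure of THP-1 cells; compounds (final up to 57.5 uM) added 1 h before LPS (250 ng/mL) and ATP (1.25 mM) stimulation; lower signal means less secretion.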
# HepG2 tox – counter-screen for TGF-b inhibitors: cytotoxicity in HepG2 cells; actives 0.76% (n = 410,000); Potency, µM (highest dose often 46.1 µM), inactives show top-dose activity change, negative = cytotoxicity, hits mostly cytotoxic; HepG2 CAGA-GFP viability, ATP luminescence, 18 h; AID 588856; note: potency is the fitted concentration of half-maximal effect
#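 HepG2 CAGA-GFP cells (1000/well, DMEM with 1% FBS) received compound, then TGF-beta at 500 pg/mL final, and were incubated 18 hours at 37 degrees C. Viability was read by CellTiter-Glo luminescence. Media-only wells were set as complete cell-killing and DMSO as no toxicity.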
# ATXN viability – cell viability loss in ATXN counter-screen. S2 cells (HEK-293 line with an ATXN2-luciferase reporter) viability, CellTiter-Fluor protease fluorescence, 24 h. actives 0.49% (n = 400,000). Potency, µM (doses to about 56.7 µM), usual class: cytotoxic; note: potency is the fitted concentration of half-maximal effect; nearly all actives have a fitted effect of over 40% in size
# TGFb SMAD3 inh – blocks TGF-b signaling; AID 588855; Potency, µM (highest dose often 46.1 µM), for the others: at the highest dose activity, negative = inhibition, hits mostly inhibitors; HepG2 CAGA-GFP TGF-b/SMAD3 reporter, GFP fluorescence, 18 h; TGF-beta stimulated, 500 pg/mL final; actives 1.2% (n = 410,000); note: potency is the fitted concentration of half-maximal effect; % is set by controls: 0 for no effect and ±100 for the full control effect; nearly all actives have a fitted effect of over 65% in size
#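 First, reporter cells (HEPG2 CAGA-GFP) rested 2 h at 37 degrees C. Next, compounds were pinned in and TGF-beta added to 500 pg/mL final. After 18 h, GFP was imaged per cell and summed per well.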
# ATXN2 expr inh – inhibitors of ATXN2 expression | actives 0.72% (n = 360,000) | HEK-293 ATXN2-luciferase reporter, luminescence, 24 h | Potency, µM (doses to about 57 µM), for the others: at the top dose activity change, negative = inhibition, most hits filed as inhibitors; note: potency is the fitted concentration of half-maximal effect; % is set by controls: 0 for no effect and ±100 for the full control effect; nearly all actives have a fitted effect of over 55% in size
#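 ATXN2-luciferase reporter cells (luciferase flanked by upstream and downstream ATXN2 gene portions) were treated 24 h at 37 °C with compounds at up to 57 uM. SteadyGlo luminescence gave expression; GF-AFC fluorescence gave viability.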
# * hit, by the source's call; i = inactive; ? = inconclusive; . = not tested or not shown. The list is not random: actives were taken first. Their share in the collection is about 5.7%. Unless noted, calls come from the whole dose curve; as a rule, active = well fitted curve in the direction sought with a large enough effect; inconclusive = small, poorly fitted or top-dose-only effect, or another doubt; inactive = no such curve, though single readings can be large; an effect the other way counts as inactive or inconclusive.
SMILES,IL1B secr inh,HepG2 tox,ATXN viability,TGFb SMAD3 inh,ATXN2 expr inh
CCN1C(=O)[C@H]2[C@@H](c3ccc(-c4ccc(F)cc4)cc3)N[C@@](CC(C)C)(C(=O)OC)[C@H]2C1=O,-66*,-4%,i,1%,-19%
CC(C)C[C@H]1CN([C@@H](CC(C)C)CN2CCC[C@H]2CN2C(=O)C(=O)NC[C@@H]2Cc2ccc(O)cc2)C(=O)C(=O)N1CC1CCCCC1,30,.,i,.,3%
Cc1cccc2cc(CN(C(=O)c3ccc(C(F)(F)F)cc3)C3CC3)c(N3CCC(O)CC3)nc12,.,.,i,.,.
NNC(=O)c1oc2nc(-c3ccco3)cc(-c3ccco3)c2c1N,-53*,6%,.,-20%,?
CC(C)c1ccc(Nc2c(-c3ccc(N(C)C)cc3)nc3cnccn23)cc1,.,0%,i,1%,8%
COc1ccc(Cl)cc1NC(=O)Cc1coc2c(C)c(C)ccc12,.,-28%,i,?,?
Cc1ccccc1C1(CC(=O)N2CCOCC2)CC(=O)N(Cc2cccnc2)C1=O (stereo not drawn),.,.,i,.,.
CCS(=O)(=O)N1CCc2cc(C(=O)Nc3ccc(Br)cc3F)ccc21,.,-36%,i,1%,-18%
CCOc1ccc(NC(=O)c2cnn(-c3ccc(C)c(C)c3)c2C2CCN(C(=O)OC(C)(C)C)CC2)cc1,.,0%,.,-2%,.
Cc1ccc(/C=N/n2c(-c3ccccc3)csc2=S)cc1,.,.,i,.,-1%
FC(F)(F)c1cnc(NNC(=S)Nc2ccccc2Cl)c(Cl)c1,-52*,-49%,i,7.1µM*,6µM*
CCN(CC)c1nc(NN)nc(Nc2ccc(C)c(Cl)c2)n1,-76*,-1%,i,-31%,-11%
COC1=CC(=O)c2ccccc2C1=O,9,2.2µM*,i,1.4µM*,28µM*
COc1cccc(C(=O)CC(=O)C(=O)Nc2cccc([N+](=O)[O-])c2C)c1,-92*,-41%,i,-4%,-20%
CC(=O)c1ccc([N+](C)(C)C)cc1,.,4%,.,3%,.
CC(=O)Nc1cccc(C(=O)NCc2ccc3c(c2)CCN3C(=O)c2ccc(F)cc2)c1,.,-31%,.,-26%,.
O=C(NC1CCN(Cc2ccccc2)CC1)c1cccc(S(=O)(=O)Nc2cc(C(F)(F)F)ccc2Cl)c1,-6,-34%,i,-25%,-10%
CN(C)c1ccc(/C=C/c2ccnc3c(-c4ccccc4)cccc23)cc1,.,-20%,.,15%,.
O=C(N[C@@H](Cc1ccccc1)C(=O)CCl)OCc1ccccc1,-111*,-76%,16µM*,?,28µM*
CCc1nnc(NC(=O)c2cccc(C(=O)Nc3nnc(CC)s3)n2)s1,76,-54%,?,0.25µM*,?
Cc1cc(C)c2nc(C)cc(Nc3ccc(C(=O)N4CCOCC4)cc3)c2c1,-65*,0%,i,-1%,-5%
CCN(c1ccccc1)S(=O)(=O)c1ccc(C(=O)N(CCCN(C)C)c2nc3c(C)cccc3s2)cc1,-71*,-60%,i,?,?
CCOC(=O)c1cc2c(ccn2C)n1Cc1cc(C)ccc1C,-5,-31%,i,-1%,-13%
FC(F)(F)c1ccc(N/N=C/c2cccnc2)nc1,-97*,-21%,i,-12%,5%
CCc1c(C)sc(NC(=O)c2ccoc2C)c1C(N)=O,-56*,-3%,?,-11%,13%
SMILES,IL1B secr inh,HepG2 tox,ATXN viability,TGFb SMAD3 inh,ATXN2 expr inh
O=C(Nc1ccn(Cc2ccc(Cl)cc2)n1)c1ccc2c(c1)OCO2,34,-16%,i,8%,19%
CCOc1cc(OCC)cc(C(=O)Nc2cccc(-c3nc4ccccc4[nH]3)c2)c1,.,14µM*,?,?,-35%
Cc1c(OCC(=O)NCc2ccccn2)ccc2c(-c3ccccc3)cc(=O)oc12,6,1%,i,14%,4%
COc1ccc2c(c1)CC(C(=O)Nc1c(C)cc(C)cc1C)CO2 (stereo not drawn),.,4%,i,-16%,12%
CCc1ccc(NC(=O)CN2C(=O)C(c3ccc(Cl)cc3)=NC23CCCCC3)cc1,.,-14%,.,.,.
CCOC(=O)c1c(C)[nH]c(CCC(=O)NC(C)c2ccccc2)c1C (stereo not drawn),.,5%,.,?,.

# Screens (PubChem BioAssay)
